Bioassay records (PubChem)
DT40 TDP1 no CPT: qHTS for Inhibitors of human tyrosyl-DNA phosphodiesterase 1 (TDP1): qHTS in cells in absence of CPT; 15% of 420,000 active; Potency, µM (top dose mostly 46.2 µM), for inactives: at the highest dose activity change, negative = growth inhibition, most hits filed as inhibitors; AID 686978, 2013; DT40 Tdp1-/- hTDP1 cells, no CPT, ATP luminescence, 48 h; further: potency means the concentration at half of the fitted maximal effect; nearly all actives have a fitted effect of over 55% in size
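Camptothecin absent (DMSO only). Human TDP1-complemented DT40 knockout cells, 400 cells/well, 37 °C for minimum 48 hr; ATP measured via CellTiter-Glo, 30 min dark incubation, luminescence.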
HT1080 IDH1KD tx: qHTS for induction of synthetic lethality in tumor cells producing 2HG: qHTS for the HT-1080-IDH1KD cell line | HT-1080 IDH1 knockdown viability, ATP luminescence, 48 h | Potency, µM (highest dose often 46.1 µM), inactives show at the top dose activity, negative = toxicity, hits mostly cytotoxic | 2% of 360,000 active | AID 686971, 2013;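 further: potency means the concentration at half of the fitted maximal effect; 0% = DMSO wells and -100% = cell-free medium wells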
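CellTiter-Glo luminescence after 48 h compound exposure at 37 degrees C of IDH1-knockdown HT-1080 cells in 5% FBS RPMI. %Activity scaled between DMSO wells and cell-free media wells, with curves fitted and assigned curve classes.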
DT40 TDP1 CPT: qHTS for Inhibitors of human tyrosyl-DNA phosphodiesterase 1 (TDP1): qHTS in cells in presence of CPT | chicken DT40 Tdp1-/-;hTDP1 cells + 20 nM CPT, ATP luminescence, 48 h | Potency, µM (titrated, usually from 46.2 µM), inactives show top-dose activity change, negative = growth inhibition, usual class: inhibitors | 12% of 420,000 active | AID 686979, 2013; further: potency means the concentration at half of the fitted maximal effect; nearly all actives have a fitted effect of over 55% in size
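Cell growth measured by CellTiter-Glo luminescence after a minimum 48 h, 37 C compound exposure with 20 nM CPT in Tdp1-knockout DT40 cells stably expressing hTDP1, seeded 400/well; qHTS titration format.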
HT1080NT lethal: qHTS for induction of synthetic lethality in tumor cells producing 2HG: qHTS for the HT-1080-NT fibrosarcoma cell line | 1.6% of 360,000 active | Potency, µM (highest dose often 46.1 µM), for inactives: at the highest dose activity, negative = less viability, hits mostly cytotoxic | HT-1080-NT fibrosarcoma viability, CellTiter-Glo ATP luminescence, 48 h | AID 686970, 2013;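 further: NT is the 2HG producing partner of a matched IDH1 knockdown line; potency means the concentration at half of the fitted maximal effect; 0% = DMSO-treated cells and -100% = media-only wells without cells; nearly all actives have a fitted effect of over 55% in size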
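Viability by CellTiter-Glo luminescence after 48 h compound exposure at 37C of HT-1080-NT cells (750/well, RPMI, 5% FBS). % activity scaled between DMSO wells and medium-only wells, then curve-fitted and categorized by curve class.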
IL1B secr inh: qHTS for Inhibitors of Inflammasome Signaling: IL-1-beta AlphaLISA Primary Screen; THP-1 LPS/ATP IL-1B secretion, AlphaLISA, 16 h; active compounds read low; activity change, % at 57.5 µM; 4.7% of 360,000 active; in the data active means activity change below about -50%; inconclusive means mostly about -30% to -49%
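THP-1 cells pretreated 1 hr with compounds (up to 57.5 uM final), then stimulated with LPS (250 ng/mL final) plus ATP (1.25 mM final); secreted IL-1B measured by AlphaLISA after 16 hr, decreased signal indicating inhibition.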
Starred values were filed as active, the others as inactive; ? = inconclusive; . = no result shown. An excerpt weighted towards active compounds, which were near 19% of everything screened. Unless noted, the call rests on the fitted dose curve; in most records, active means well fitted curve in the direction sought with a large enough effect; inconclusive means small, poorly fitted or top-dose-only effect, or another doubt; inactive means no such curve, though single readings can be large; an effect the other way counts as inactive or inconclusive. Unless noted, on the % scale 0 is the no-effect control and ±100 the full control effect.

SMILES | DT40 TDP1 no CPT | HT1080 IDH1KD tx | DT40 TDP1 CPT | HT1080NT lethal | IL1B secr inh
CC1=C(C(=O)N2CCCC(N3CCN(c4ccccc4C)CC3)C2)OCCO1 (centres undefined) | ? | 2.4% | ? | 6.4% | 0.0
CCC1(c2ccc(Cl)cc2)NC(=O)N(CC(=O)NCc2ccc(F)cc2)C1=O (centres undefined) | 16.4µM* | -10.0% | ? | -24.0% | -52.9*
Cn1nnnc1SCC(=O)N1c2ccccc2Sc2ccccc21 | 14.6µM* | 3.9% | 10.3µM* | -2.1% | 9.6
COc1cccc(C(=O)N(Cc2nc(-c3ccc(Cl)cc3)no2)C(C)C)c1OC | 20.6µM* | . | 18.4µM* | . | .
CCOC(=O)N1CCN(Cc2nc3ccc([N+](=O)[O-])cc3c(=O)n2-c2ccc(OC)cc2OC)CC1 | ? | 2.3% | ? | -0.8% | 40.5
O=C(Nc1nnc(SCC(=O)N2CCCc3ccccc32)s1)c1ccc2ccccc2c1 | ? | 0.3% | -26.5% | -2.1% | 7.5
Cc1ccc(NC(=O)CSc2ccc3nnc(CCNC(=O)c4ccccc4)n3n2)c(C)c1 | -18.7% | 16.2% | -2.3% | 4.7% | 10.4
COc1cc(CNCCNC(=O)c2nonc2N)ccc1OCc1ccc(Cl)cc1 | 20.6µM* | 16.4µM* | ? | ? | -95.3*
CCOC(=O)N1CCC(NC(=O)c2ccc3c(c2)N(Cc2cc(C)ccc2C)C(=O)c2ccccc2S3(=O)=O)CC1 | 11.6µM* | . | ? | . | .
Cc1onc(-c2c(F)cccc2Cl)c1C(=O)NC(=S)NCc1cccnc1 | -26.9% | -3.1% | -12.1% | -0.5% | 15.7
COc1ccccc1CNS(=O)(=O)c1ccc(-n2cccn2)cc1 | ? | -0.9% | 25.9µM* | -1.2% | 20.4
O=C(Cn1c(=O)oc2cc(S(=O)(=O)N3CCCCC3)ccc21)NCc1ccc(F)cc1 | 5.8µM* | . | 5.17µM* | . | .
Cc1ccc(NC(=O)CSCc2cnn(-c3ccccc3)c2-n2cccc2)c(C)c1 | 16.4µM* | . | ? | . | .
O=C(Nc1cccc([N+](=O)[O-])c1)c1ccc2snnc2c1 | 13.3% | 10.0% | 12.3% | 20.7% | -11.0
CC1(C)S[C@@H]2[C@H](NC(=O)C(NC(=O)N3CCNC3=O)c3ccccc3)C(=O)N2[C@H]1C(=O)O (some centres undefined) | 4.0% | 0.2% | 6.5% | -1.2% | -6.1
O=C(Nc1ccccc1-c1nc2ccccc2[nH]1)c1ccc(N2C(=O)CCC2=O)cc1 | 9.2µM* | -1.4% | ? | 1.5% | -10.0
Cc1ccc(NC(=O)CN(C)C(=O)c2ccc(Cl)c([N+](=O)[O-])c2)cc1 | ? | 14.9% | ? | 17.1% | -85.3*
CCN1CCN(Cc2c(O)ccc3oc(C)c(C(=O)Nc4ccc(OC)c(Cl)c4)c23)CC1 | ? | . | 23.1µM* | . | .
